High-throughput results as filed in PubChem.
mHTT-CaM PPI inh – mutant huntingtin-calmodulin interaction inhibitors – biochemical, AlphaScreen, primary screen; AlphaScreen His-mHTT/GST-CaM binding, luminescence; P42858; inhibition, % at 15 µM; hit rate 3.6% among 190,000;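 also: 0% = both proteins with DMSO and 100% = one protein alone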
Pf apPOL block – Pf-apPOL inhibitors, biochemical, fluorescence. inhibition, % at 10 µM. hit rate 0.25% among 210,000. Plasmodium falciparum apicoplast DNA polymerase (apPOL). Recombinant Pf-apPOL, molecular beacon fluorescence, 1.5 h
Starred values were filed as active, the others as inactive; ! = a repeat was not active. A selection: hits, their analogues and other compounds. The true share with any hit is near 3.5%. Rule as the data show it: active = inhibition above about 50%; inactive = the rest.

What do the screens show for `O=C(CCS(=O)(=O)C(Cl)Cl)Nc1ccc(Br)cc1`?
mHTT-CaM PPI inh: -6; Pf apPOL block: -1

What do the screens show for `Cc1cccc(C(=O)N2CCc3c(c(C(=O)NCc4ccc(Cl)cc4)nn3C)C2)c1`?
mHTT-CaM PPI inh: 91*; Pf apPOL block: 23

How did N#CC1=C(N)Oc2n[nH]c(-c3ccc(Br)cc3)c2C1c1cn[nH]c1-c1ccc(F)cc1 (stereo unspecified) do in these assays?
mHTT-CaM PPI inh: 59*; Pf apPOL block: 0

How did c1cc2c(cc1CNc1ccc3cn[nH]c3c1)OCO2 do in these assays?
mHTT-CaM PPI inh: 64*; Pf apPOL block: -6

Results for COc1cc(OC)cc(C(=O)Nc2nc(-c3ccccn3)cs2)c1 ?
mHTT-CaM PPI inh: 100*; Pf apPOL block: -6

Results for COc1ccc(OC)c(NC(=O)c2c(NC(=O)CN3CCCC(C)C3)sc3c2CCC3)c1 (stereo unspecified) ?
mHTT-CaM PPI inh: -3; Pf apPOL block: -10

Results for O=c1[nH]c2ccc(Br)cc2c(-c2ccccc2)c1C1=NOC(c2ccccc2)C1 (stereo unspecified) ?
mHTT-CaM PPI inh: 15; Pf apPOL block: 0

Results for N#CC1=C(S)NC(O)(c2ccccc2)C([n+]2ccccc2)C1c1ccccc1Br (stereo unspecified) ?
mHTT-CaM PPI inh: 77*; Pf apPOL block: -4

Results for O=[N+]([O-])c1ccc(Cc2ncccc2O)cc1 ?
mHTT-CaM PPI inh: -5; Pf apPOL block: -3

Results for O=C(CN(c1cccc([N+](=O)[O-])c1)S(=O)(=O)c1ccccc1)NCc1ccncc1 ?
mHTT-CaM PPI inh: -1; Pf apPOL block: 23

How did CCCn1cc2c3c(cccc31)CN(C(=O)COc1ccccc1)CC2 do in these assays?
mHTT-CaM PPI inh: 50*; Pf apPOL block: -1

How did Cc1cccc(S(=O)(=O)N2CC3CN(C(=O)c4cccc(F)c4)CC(C2)O3)c1 do in these assays?
mHTT-CaM PPI inh: -1; Pf apPOL block: -2

What do the screens show for `COc1ccc(OC)c(NC(=O)c2cccnc2)c1`?
mHTT-CaM PPI inh: 2; Pf apPOL block: -2

How did Cc1[nH]c2ccccc2c1C(C[N+](=O)[O-])c1cc(Cl)c2c(c1)OCO2 (stereo unspecified) do in these assays?
mHTT-CaM PPI inh: 62*; Pf apPOL block: 1

Results for CC1CN(S(=O)(=O)c2ccc(C(=O)N=c3sc4cc(F)ccc4n3C)cc2)CC(C)O1 (stereo unspecified) ?
mHTT-CaM PPI inh: 0; Pf apPOL block: 2

How did CCCn1c(C(=O)N2CCOCC2)cc2sc(C)cc21 do in these assays?
mHTT-CaM PPI inh: 29; Pf apPOL block: -4

What do the screens show for `CCCNC(=O)c1cc2sccc2n1C`?
mHTT-CaM PPI inh: 4; Pf apPOL block: -5

How did Oc1c(C=NCCc2ccccc2)[nH]c2ccc(Br)c(Cl)c12 do in these assays?
mHTT-CaM PPI inh: 86*; Pf apPOL block: -1

How did COc1ccccc1/C=C/C1=NC(=C\C=C\c2ccccc2)/C(=O)O1 do in these assays?
mHTT-CaM PPI inh: 15; Pf apPOL block: -1

Results for CCCCCn1c(=N)c(S(=O)(=O)c2ccc(Cl)cc2)cc2c(=O)n3ccccc3nc21 ?
mHTT-CaM PPI inh: -7; Pf apPOL block: -9

What do the screens show for `O=C(/C=C/c1ccc(-c2ccc([N+](=O)[O-])cc2)o1)c1ccco1`?
mHTT-CaM PPI inh: 13; Pf apPOL block: 8

How did CCCN(CC)C(=O)c1ccc(-c2ccc3c(c2)OCO3)s1 do in these assays?
mHTT-CaM PPI inh: -11; Pf apPOL block: -3

What do the screens show for `CC1=Nc2ccccc2NC(=O)C1Cc1ccccc1` (stereo unspecified)?
mHTT-CaM PPI inh: 91*; Pf apPOL block: -9

How did Cc1ccc(C)c(Cc2c(C)nc3c(C(=O)NCCc4ccccc4)cnn3c2C)c1 do in these assays?
mHTT-CaM PPI inh: 66*; Pf apPOL block: -3

Results for COc1cc(OC)c(CNc2ccc3c(c2)OCO3)cc1Br ?
mHTT-CaM PPI inh: 100*; Pf apPOL block: -7

How did CCn1c(C(=O)NCc2ccccc2F)cc2sc(C)cc21 do in these assays?
mHTT-CaM PPI inh: 30; Pf apPOL block: -4

What do the screens show for `C[C@@H]1CCC(=O)N(C[C@@H](C)CSc2ccc(Br)cc2)CC1`?
mHTT-CaM PPI inh: 1; Pf apPOL block: -8

How did Cc1ccc(NC(=O)C2CC(=O)N(c3ccc4c(c3)CCN4C(=O)C3CCC3)C2)c(F)c1 (stereo unspecified) do in these assays?
mHTT-CaM PPI inh: 1; Pf apPOL block: 1

What do the screens show for `COc1cc2c(cc1OC)C(COc1ccc(F)cc1)N(C(=O)C1CC1)CC2` (stereo unspecified)?
mHTT-CaM PPI inh: 27; Pf apPOL block: -7

How did CCCc1noc(-c2cccnc2N2CCCN(C(=O)c3ccc(N(C)C)cc3)CC2)n1 do in these assays?
mHTT-CaM PPI inh: 34; Pf apPOL block: 0

What do the screens show for `COc1cc(CN2CCN(Cc3cccc(OC)c3OC)CC2)c([N+](=O)[O-])cc1OC`?
mHTT-CaM PPI inh: 4; Pf apPOL block: 0

What do the screens show for `Cc1ccc(NC(=O)C(=O)NCCN2CCN(Cc3ccccc3)CC2)cc1`?
mHTT-CaM PPI inh: -4; Pf apPOL block: -2

How did O=C(NC1CCCCC1)C1c2ccccc2C(=O)N1C1CCCCC1 (stereo unspecified) do in these assays?
mHTT-CaM PPI inh: 9; Pf apPOL block: -4

Results for O=C(O)c1[nH]c2ccccc2c1CC(=O)N1CCN(c2ccc([N+](=O)[O-])cc2)CC1 ?
mHTT-CaM PPI inh: 7; Pf apPOL block: -3
